esBAF inh: Bmi1 luciferase reporter increase in mESCs, primary screen, esBAF inhibitor project, mouse ES cells, Bmi1 luciferase knock-in, single point. 2% of 350,000 active. 24 h; 100% = twice the neutral-well signal. reporter increase, % at 12.5 µM; in the data active = activation above about 40%; inconclusive = no clear call, values can overlap the other calls;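 also: 0% = median of the plate's neutral control wells and 100% = double that signal; a rise in the Bmi1 reporter signal indicates esBAF inhibition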
Wnt bcat act: Wnt/beta-catenin pathway activators, primary screen, cell-based, plate reader, single point; activation, % at 9.35 µM; Wnt/beta-catenin reporter cell assay, activator; 1.2% of 300,000 active; in the data active = activation above about 30%, passing the limit was not always enough; inconclusive = no clear call, values can overlap the other calls;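 also: 0% = neutral control wells and 100% = positive control wells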
MITF TRPM1 HTS: activators of MITF-driven TRPM1 promoter reporter, primary screen, cell-based, SK-MEL-5, luciferase, single point; SK-MEL-5 TRPM1-promoter luciferase, 24 h; % of positive control, neutral wells = 0; activation, % at 12.5 µM; 0.75% of 300,000 active;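 active = mean activation of at least 80% with every replicate also reaching 80%; inconclusive = mean reaches 80% but some replicate falls short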;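 also: 0% = neutral control wells and 100% = parthenolide positive control wells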
HSF1 inhib: HSF1 inhibitors in luciferase reporter cells, primary screen, cell-based, NIH3T3, luminescence. NIH3T3-HGL HSE-luciferase, MG132-induced, luminescence 8 h; active compounds read low. activity change, negative = inhibition, % at 7.5 µM (by protocol). 0.77% of 300,000 active. AID 2098, 2009;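 active = more than half of replicate wells show activity change below -50%, luminescence cut by over half; inconclusive = some wells, but at most half, below -50%; inactive = no replicate well below -50%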;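 also: luciferase reports HSF-1 transcriptional activity via heat shock element; 0% = median of DMSO wells and -100% = zero luminescence signal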
SMARCA2 activ: SMARCA2 (BRM) function activators, primary screen, cell-based, luminescence, high throughput | MG213 cells, MMTV-luciferase reporter, dexamethasone, overnight | activation, % at 9.1 µM | 1% of 370,000 active; in the data active = activation above about 7.8%;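 also: 0% = vehicle wells and 100% = reference activator wells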
HSF-1 act: HSF-1 activators, primary screen, NIH3T3-HGL cells, MG132 stress, luminescence, single point; NIH3T3-HGL HSF-1 luciferase reporter, 8 h; 100% = twice DMSO control signal; 1.7% of 300,000 active; activation, % at 9 µM;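 active = mean replicate activation of at least 50% with a set share of replicates each reaching 50%; inconclusive = only one of those two conditions met; inactive = mean below 50% and too few replicates reaching it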;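 also: 0% = median of the neutral control wells and 100% = twice that signal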
Numbers without * were called inactive; ? = inconclusive; · = no result given. Hits are enriched below; roughly 4.3% of the tested compounds scored in any of these assays.

SMILES	esBAF inh	Wnt bcat act	MITF TRPM1 HTS	HSF1 inhib	SMARCA2 activ	HSF-1 act
Cc1ccc(OCC(=O)NCc2ccccn2)c(Br)c1	55*	·	66	22	2	50
Cc1ccc(C(=O)Cn2nnc(-c3cccs3)n2)cc1	20	40*	43	12	-1	26
CSc1nsc(N/N=C/c2ccc3c(c2)OCO3)c1C#N	·	22	92*	2	6	9
CCOC(=O)c1c(C)n(-c2ccc(C)cc2)c2c(CC(C)=O)c(Br)c(OC)c(O)c12	1	-1	-21	36	0	65*
Cc1nc(C(C)NC(=O)c2cc(COc3ccc(C)c(C)c3)on2)c(C)s1 (centres undefined)	73*	-1	79	31	4	31
CNC(=O)c1c(NC(=O)c2nc3ccccc3s2)sc2c1CCC2	75*	·	?	32	·	55*
C=CCNc1oc(-c2ccc(OCC)cc2)nc1C#N	34	5	35	-2	1	-6
C[C@H](CO)N1C[C@H](C)[C@@H](CN(C)C(=O)Nc2ccccc2)OCCCC[C@H](C)Oc2ccc(NS(=O)(=O)c3cn(C)cn3)cc2C1=O	3	·	·	·	·	·
CN(C)C(=S)SCC(=O)Nc1ccc(Cl)cc1Cl	·	-11	27	28	0	61*
COc1cccc(C2CC(c3cccs3)=NN2C(=O)c2ccco2)c1O (centres undefined)	15	-2	2	73	-2	63*
CCOC(=O)c1ccc(NC(=O)N2CCCCCC2)cc1	17	37*	98*	15	5	21
CC1(C)CC(=O)C2=C(C1)OC(N)=C(C#N)C2c1ccccc1 (centres undefined)	8	-8	·	-54*	1	-61
CN1C[C@H]2[C@@H](c3ccccc31)[C@H](CO)N2Cc1ccccc1F	0	·	·	·	·	·
Cn1cnc(S(=O)(=O)N2C[C@@H](O)COC[C@@H]3O[C@@H](CC(=O)NCc4cccc(F)c4)CC[C@H]32)c1	-1	·	·	·	·	·
CC(=O)c1ccc(NC(=O)CCc2nnc3ccc(N4CCC5(CC4)OCCO5)nn23)cc1	54*	13	31	7	-1	15
COc1ccccc1NC(=S)N(Cc1ccco1)Cc1cc2cccc(C)c2[nH]c1=O	·	·	3	60	2	119*
Clc1ccc(-c2csc(Nc3cccnc3)n2)cc1	·	-1	11	5	-3	14
C[C@@H]1CN([C@H](C)CO)C(=O)c2cc(C3=CCCCC3)cnc2O[C@H]1CN(C)C(=O)Cc1ccncc1	0	·	·	·	·	·
O=C(NCCc1ccncc1)[C@@H]1[C@@H](CO)[C@@H]2Cn3c(ccc(-c4ccc(F)cc4)c3=O)[C@H]1N2	-2	·	·	·	·	·
C[C@@H]1CN([C@H](C)CO)S(=O)(=O)c2ccc(-c3cccnc3)cc2O[C@H]1CN(C)C(=O)C1CCC1	-4	·	·	·	·	·
C[C@@H]1CN([C@H](C)CO)C(=O)c2cccc(NC(=O)c3ccncc3)c2O[C@H]1CN(C)Cc1ccccc1	4	·	·	·	·	·
CSc1ccc(/C=N/NC(=O)c2ccccc2Cl)cc1	79*	8	44	15	3	36
O=C(/C=C/c1ccco1)Nc1ccc2nc3n(c(=O)c2c1)CCCC3	·	24	55	9	1	8
CCN(CC)S(=O)(=O)c1cccc(C(=O)Nc2ccc3c(c2)OCO3)c1	·	-2	?	10	0	17
c1coc(-c2nnc(-c3cccs3)o2)c1	20	·	·	18	0	26
SMILES	esBAF inh	Wnt bcat act	MITF TRPM1 HTS	HSF1 inhib	SMARCA2 activ	HSF-1 act
O=C(Nc1cccc(-c2ccc(N3CCCCC3)nn2)c1)C(F)(F)F	-73	-6	-63	?	-3	-54
CCOc1cnc(-c2ccc(Cl)cc2)o1	·	·	63	13	0	13
COCC#Cc1cnc2c(c1)C(=O)N([C@@H](C)CO)C[C@@H](C)[C@@H](CN(C)Cc1ccccc1F)O2	2	·	·	·	·	·
CO[C@@H]1CN(C)C(=O)c2ccc(NC(=O)Nc3ccc(Cl)cc3)cc2OC[C@@H](C)NC[C@@H]1C	1	·	·	·	·	·
CC(=O)Nc1cc2c(cc1Br)-c1ccccc1C2	56*	0	9	·	5	·
O=c1cc(-c2ccccc2)oc2cc(O)ccc12	?	4	88*	·	4	·
CC1CCCCC12NC(=O)N(CC(=O)Nc1ccc3c(c1)OCO3)C2=O (centres undefined)	-2	-2	·	·	-2	·
O=C(Nc1ccc2oc(-c3ccccc3F)nc2c1)c1ccccc1F	85*	15	60	29	2	42
CCN(CC)CCCNC(=O)CSc1c2c(nc3cc(Cl)ccc13)CCCC2	·	·	-12	154	-2	202*
Cc1c(C(=S)Nc2ccccc2)cnn1-c1ccccc1	·	?	96*	21	3	62*
O=c1cc(-c2cccc(Cl)c2)oc2cccc(O)c12	39	7	14	-1	1	-14
O=C(C1CC1)N1CC[C@@H]2[C@H](CO)Nc3ccc(Br)cc3[C@@H]21	58*	·	·	·	·	·
c1ccc(CSCc2cn3ccsc3n2)cc1	59*	·	84*	22	4	21
O=C(c1ccccc1)c1cc2ccccc2oc1=O	48	-1	29	0	1	28
O=C(Nc1ccc2c(c1)ncn2C1CCCCC1)c1ccco1	?	45*	·	-48	2	-60
Cc1nc2ccc(NC(=O)c3cccs3)cc2s1	·	25	121*	11	8	25
CCc1ccccc1NC(=O)COc1cccc2ccc(C)nc12	-1	-5	-10	-77*	-2	-82
CCCCOc1cccc(C2C(C(=O)c3cccs3)=C(O)C(=O)N2Cc2cccnc2)c1 (centres undefined)	·	-1	5	-64*	-1	-73
C[C@H](CO)N1C[C@H](C)[C@@H](CN(C)C(=O)CC2CC2)Oc2ncc(-c3ccc(C#N)cc3)cc2C1=O	4	·	·	·	·	·
C[C@@H]1CCCCO[C@H](CN(C)Cc2ccncc2)[C@@H](C)CN([C@@H](C)CO)C(=O)c2cc(NS(=O)(=O)c3cn(C)cn3)ccc2O1	2	·	·	·	·	·
COC(=O)c1cn(NC(=O)CC2CCCCC2)c(=O)c2ccccc12	·	·	-1	-2	4	6
Cc1ccc(-c2nc(-c3ccncc3)no2)cc1	1	33*	23	11	4	44
O=C(NCc1cccnc1)c1cc(-c2ccccc2)on1	47*	·	19	12	3	24
COCC#Cc1cnc2c(c1)C(=O)N([C@H](C)CO)C[C@H](C)[C@H](CN(C)C(=O)C1CCCCC1)O2	-2	·	·	·	·	·
CCOC(=O)C1(Cc2ccccc2)CCCN(Cc2cnn(CC)c2)C1 (centres undefined)	·	0	·	-5	-4	-5
